Source: PubChem BioAssay (NCI)
Compounds without any hit were thinned out: in the full panel of roughly 79,000, 15% have a hit. No stated cut-off is given here; in the data, active means growth inhibition above about 70%; inactive means the rest.

How the values were obtained:
[1] = NCI Yeast Anticancer Drug Screen. Data for the rad50 strain (AID 155);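 further: 0% = growth of vehicle-only cultures of the same strain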; details: S. cerevisiae rad50 strain growth inhibition; at 50.0 µM; active compounds read high
How it was run: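 Cells are treated with compound, grown, and their growth is then scored against vehicle-only cultures of the same repair-deficient yeast strain.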

[2] = NCI Yeast Anticancer Drug Screen. Data for the mec2-1 strain (AID 157); details: S. cerevisiae mec2-1 strain, at 50.0 µM, active compounds read high
How it was run: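 Growth inhibition is read against vehicle-treated controls after compound exposure of the mec2-1 yeast strain, which is defective in DNA damage repair or cell cycle control.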

[3] = NCI Yeast Anticancer Drug Screen. Data for the sgs1 mgt1 strain (AID 161);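 further: 0% = growth of cultures given vehicle only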; details: S. cerevisiae sgs1 mgt1 strain, at 50.0 µM, active compounds read high
How it was run: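 Compounds are added to genetically altered yeast, and growth is compared with cultures given vehicle alone to give percent inhibition.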

[4] = NCI Yeast Anticancer Drug Screen. Data for the cln2 rad14 strain (AID 165);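 further: 0% = growth equal to vehicle treated cultures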; details: S. cerevisiae cln2 rad14 strain, at 50.0 µM, active compounds read high
How it was run: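 Growth inhibition, relative to vehicle-treated controls, is the read-out. The test organism is a yeast strain with defined genetic alterations, cln2 rad14.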

[5] = NCI Yeast Anticancer Drug Screen. Data for the bub3 strain (AID 167); details: S. cerevisiae bub3 mutant strain, at 50.0 µM, active compounds read high
How it was run: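 Part of a panel of yeast mutants defective in DNA damage repair or cell cycle regulation. Each strain is grown with compound, and inhibition is calculated relative to solvent-treated cultures.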

[6] = NCI Yeast Anticancer Drug Screen. Data for the mlh1 rad18 strain (AID 175); details: S. cerevisiae mlh1 rad18 strain growth inhibition; at 50.0 µM; active compounds read high
How it was run: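 Cells of a genetically altered yeast strain, deficient in DNA damage repair, were treated with compound. Their growth was then compared with that of vehicle-treated cultures to give inhibition.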

Measured: growth inhibition

OCC(O)COCCCCCCCCCCCCCC1C=CCC1 (configuration not stated)
inactive: [1] -35.8% | [2] -43.5% | [3] -35% | [4] -4.3% | [5] -23.5% | [6] -30.7%

COc1ccc(OC)c(NC(=O)Nc2cc(Cl)ccc2C)c1
inactive: [1] 4.25% | [2] 0.65% | [3] -2.3% | [4] -6.1% | [5] 19.2% | [6] 4.8%

CCc1ccc(N=Nc2c(F)c(F)c(N(C)C)c(F)c2F)cc1
inactive: [1] -2.4% | [2] 7.7% | [3] 6.85% | [4] 4.1% | [5] 1.05% | [6] -1.25%

CC1=C(C(=O)NC2CCCCC2)CC(C(=O)NC2CCCCC2)=C(C)N1
inactive: [1] -16.6% | [2] -25.6% | [3] -26.2% | [4] -21.1% | [5] -17.3% | [6] -61.9%

COc1ccc(N2C(=O)C3c4[nH]c5cccc(C)c5c4C4CCC(C(C)(C)C)CC4C3C2=O)cc1 (configuration not stated)
inactive: [1] 8.75% | [2] -21.1% | [3] -5.75% | [4] -10.6% | [5] 2.8% | [6] 6%

COCc1nc2c(=O)[nH]c(N)nc2[nH]c1=O
inactive: [1] 2.55% | [2] -3.55% | [3] -4.8% | [4] -0.25% | [5] 1.7% | [6] 1.1%

CCOc1ccc(-c2nnc(Nc3ccc(S(=O)(=O)N4CCCCC4)cc3)s2)cc1
inactive: [1] 10.3% | [2] 9.6% | [3] 13.7% | [4] -38% | [5] -2.15% | [6] 16.7%

Cc1ccc(C)c(C2NC(=O)c3ccccc3N2)c1 (configuration not stated)
inactive: [1] -15.8% | [2] -9.25% | [3] -44.8% | [4] -30.2% | [5] -52.2% | [6] -19.8%

Fc1cc(Cl)c(F)cc1Cl
inactive: [1] -18% | [2] -17.8% | [3] -18.2% | [4] -27.3% | [5] -12.4% | [6] -27.4%

Cc1cccc2c1CCC21OC(=O)c2c1cc(F)c1ccccc21 (configuration not stated)
inactive: [1] -13.3% | [2] -15.4% | [3] -8.5% | [4] 2.55% | [5] 14.5% | [6] 4.35%

O=[N+]([O-])/C(N=Nc1ccc2ccccc2c1Br)=N/Nc1ccc2ccccc2c1Br
inactive: [1] 34.5% | [2] 5.85% | [3] 19.4% | [4] -2.85% | [5] -0.2% | [6] 13.2%

CC(C)C(=O)OCC1OC(n2cnc3c(=S)nc[nH]c32)C(OC(=O)C(C)C)C1OC(=O)C(C)C (configuration not stated)
inactive: [1] -6.8% | [2] 2.2% | [3] 2.4% | [4] -13.4% | [5] -9.55% | [6] 2.1%

CCCCCC/C=N\NC(N)=S
inactive: [1] -17.1% | [2] 14.2% | [3] 30.4% | [4] -71.1% | [5] 17.9% | [6] 28.2%

CC1Cc2ccccc2C2=C3CC=CCC3C3C(=O)OC(=O)C3C21 (configuration not stated)
inactive: [1] 11.4% | [2] 8.05% | [3] 0.5% | [4] 2.3% | [5] 6.05% | [6] 7.65%

COc1ccccc1C(O)c1ccccc1 (configuration not stated)
inactive: [1] 9.6% | [2] -30.4% | [3] 15.3% | [4] 11.4% | [5] 9.3% | [6] 3.75%

CN1Cc2cc3c(cc2-c2ccccc21)OCO3
inactive: [1] -23.7% | [2] -35.7% | [3] -44.9% | [4] 6.4% | [5] -36.5% | [6] -35.6%

Cn1c(=O)c2c(nc(Br)n2CC(=O)CF)n(C)c1=O
inactive: [1] 13.2% | [2] 10.8% | [3] -3.75% | [4] -24.4% | [5] 8% | [6] 20.4%

COC(=O)c1cc(-c2ccncc2)[nH]c(=O)c1C#N
inactive: [1] -5.05% | [2] -32.1% | [3] -33.9% | [4] -18.1% | [5] -15.2% | [6] -19.9%

C=CN1C(=O)NC(C)(CC(C)C)C1=O (configuration not stated)
inactive: [1] -1.15% | [2] -10.2% | [3] -6% | [4] 6.75% | [5] -7.25% | [6] 18.4%

COc1ccc2c(c1OC)C1(CCN(C)C)CC(O)CCC1C=C2 (configuration not stated)
inactive: [1] 20.4% | [2] 7.95% | [3] 5.75% | [4] -4.6% | [5] 13.2% | [6] 18.1%

Cc1ccc(Br)c2c1CCC2=O
inactive: [1] 1.85% | [2] -5.05% | [3] 0.9% | [4] -52.5% | [5] -23% | [6] 1.65%

CCOC(=O)C1(Br)C(c2ccccc2)NC(=O)N(C2OC(COC(=O)c3ccccc3)C(OC(=O)c3ccccc3)C2OC(=O)c2ccccc2)C1(C)Br (configuration not stated)
inactive: [1] -25.4% | [2] -28.4% | [3] -27.9% | [4] 6.4% | [5] 7% | [6] -22.8%

O=C(Nc1nnc(C(F)(F)F)s1)c1c(F)cccc1F
inactive: [1] 7.75% | [2] 16.7% | [3] 24.9% | [4] 19.5% | [5] 37% | [6] 30.1%

CC1NC(=O)CC(c2ccccc2)N(N=O)C1c1ccccc1 (configuration not stated)
inactive: [1] -53.5% | [2] -3.3% | [3] -4.1% | [4] -7% | [5] -9.05% | [6] 8.65%

CN(C)CCCNc1ccnc2cc([N+](=O)[O-])ccc12
inactive: [1] 10.2% | [2] 3.3% | [3] 4.4% | [4] -4.1% | [5] -1.3% | [6] -17.1%

COC(=O)c1ccc(C(=O)OC)c2nc3cc(Cl)ccc3nc12
inactive: [1] -7.05% | [2] -10.2% | [3] -35.5% | [4] -29.2% | [5] -10.6% | [6] -40.1%

CC(C)=CC(=O)N1CCN(C(=O)C=C(C)C)CC1
inactive: [1] -33.9% | [2] -20.1% | [3] -5.75% | [4] 18.8% | [5] 10.9% | [6] -10.4%

CCCCC(CC)COC(=O)Cc1ccccc1 (configuration not stated)
inactive: [1] 17.3% | [2] 17.1% | [3] 15.8% | [4] -5.85% | [5] 40.1% | [6] 34.7%

CCOc1ccccc1NC(=O)C1=C(C)NC(C)=C(C(=O)Nc2ccccc2OCC)C1c1ccc(NC(C)=O)cc1
inactive: [1] -30.1% | [2] -10.8% | [3] -15.4% | [4] -5.9% | [5] -22.2% | [6] 11.7%

O=Cc1ccc(-c2ccc([N+](=O)[O-])cc2)o1
inactive: [1] 3.7% | [2] 9% | [3] -9.5% | [4] -7.8% | [5] -0.3% | [6] 3.6%

C=CCOc1cc2c(cc1C(C)c1ccc(OCC)cc1)OCO2 (configuration not stated)
inactive: [1] 51.6% | [2] 14.8% | [3] -14.6% | [4] -19.4% | [5] -10.8% | [6] -32.3%

CCC(CC)CC1CCCCC1=O (configuration not stated)
inactive: [1] 1.3% | [2] -5.25% | [3] -6.25% | [4] 3.75% | [5] -20.6% | [6] -7.65%

COc1ccc2c(-c3cc4ccccc4o3)cc(=O)oc2c1
inactive: [1] -6.4% | [2] -16.9% | [3] -21.3% | [4] 2% | [5] 3% | [6] -31.9%

CCOC(=O)c1sc(N)nc1C
inactive: [1] -17.8% | [2] -12.2% | [3] -17.2% | [4] -21.9% | [5] -11.5% | [6] 0.35%

Cc1ccc(Cl)cc1NC(=O)Nc1cccc(C(F)(F)F)c1
inactive: [1] 3.3% | [2] 25.5% | [3] 14.2% | [4] -5.4% | [5] 37.1% | [6] 8.95%

N=c1ccc2ccccc2n1O
inactive: [1] 10.6% | [2] -3.85% | [3] -4.2% | [4] -49.1% | [5] 7.2% | [6] -7.9%

OCCOCCNc1ncnc2cc(Cl)ccc12
inactive: [1] -12.4% | [2] -14.7% | [3] 5.25% | [4] -14.2% | [5] 7.2% | [6] 4.2%

Cc1cccc(OCCCCCl)c1
inactive: [1] -18% | [2] -9.7% | [3] -8.25% | [4] 10.4% | [5] -20.6% | [6] -9.3%

COc1ccc(/C=C2\SC(c3ccc(OC)cc3)N(NC(=O)Cc3ccccc3)C2=O)cc1 (configuration not stated)
inactive: [1] -14.2% | [2] -34.8% | [3] -6.9% | [4] -63.2% | [5] 1.1% | [6] 1.15%

O=C(/C=C/c1ccc2c(c1)OCO2)c1cccc2ccccc12
inactive: [1] -4.4% | [2] -14.6% | [3] -17.4% | [4] 4.05% | [5] -3% | [6] 5%

O=C1C(=O)C(CCc2ccccc2)C(=O)/C1=C\c1ccccc1 (configuration not stated)
inactive: [1] 4.4% | [2] 17.6% | [3] 10.6% | [4] -10.4% | [5] -6.55% | [6] 20.2%

O=C1C2Nc3ccccc3N=C2OC1c1cccc([N+](=O)[O-])c1 (configuration not stated)
inactive: [1] 16.3% | [2] 15.6% | [3] 22.9% | [4] 16.9% | [5] 20.6% | [6] 24.2%
